We go through 5 compounds from PubChem BioAssay (EPA / NIEHS).

Read-out in experiment [1]: Vascular endothelial growth factor receptor 2 (Homo sapiens) (UniProt P35968)
In words: BSK_4H_VEGFRII: BioMAP Diversity Plus: 4H Assay for Vascular endothelial growth factor receptor 2 (VEGFR2) Biomarker Activity (AID 2283031).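 On AC50: cell-surface VEGFR2 protein level quantified by ELISA.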 The conditions noted are these: primary human endothelial cells (HUVEC); actives raise or lower the signal. In outline: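 Primary human umbilical vein endothelial cells (4H system), 24 h exposure; cell-surface VEGFR2 measured by ELISA. Bidirectional fitting versus DMSO; cytotoxicity checked in parallel by SRB total-protein staining.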

Read-out in experiment [2]: Human Leukocyte Antigen - DR isotype (HLADR), HLA-DRA (gene 3122)
The experiment in a line: BSK_BE3C_HLADR: BioMAP Diversity Plus: BE3C Assay for Human Leukocyte Antigen - DR isotype (HLADR) Biomarker Activity (AID 2283032). The conditions noted are these: primary human bronchial epithelial cells; actives raise or lower the signal. In outline:
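ELISA read-out of HLA-DR on human lung bronchial epithelial primary cells, measured 24 h post-dosing. Both increases and decreases were scored relative to DMSO vehicle.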

Read-out in experiment [3]: Vascular cell adhesion molecule 1 (VCAM1), VCAM1 (gene 7412)
In words: BSK_4H_VCAM1: BioMAP Diversity Plus: 4H Assay for Vascular cell adhesion molecule 1 (VCAM1) Biomarker Activity (AID 2283033).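 On outcome: cell-surface VCAM-1 protein measured by ELISA.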 The conditions noted are these: primary human endothelial cells (HUVEC); actives raise or lower the signal. In outline: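 ELISA read-out of VCAM-1 on human umbilical vein endothelium 24 hours after chemical dosing; gain or loss of signal was fitted relative to DMSO, with sulforhodamine B staining of parallel cultures flagging overt cytotoxicity.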

Read-out in experiment [4]: Interferon-gamma inducible Protein 10 (IP10), CXCL10 (gene 3627)
The experiment in a line: BSK_BE3C_IP10: BioMAP Diversity Plus: BE3C Assay for Interferon-gamma inducible Protein 10 (IP10) Biomarker Activity (AID 2283034). The settings on record: primary human bronchial epithelial cells; actives raise or lower the signal. The method in brief: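 Chemical is dosed onto human lung bronchial epithelial primary cells, cultures are incubated 24 h, and IP-10 is then quantified by ELISA. Gain or loss of signal is fitted in both directions relative to DMSO.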

Read-out in experiment [5]: Monokine induced gamma interferon (MIG), CXCL9 (gene 4283)
In words: BSK_BE3C_MIG: BioMAP Diversity Plus: BE3C Assay for Monokine induced gamma interferon (MIG) Biomarker Activity (AID 2283035).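 On outcome: MIG protein measured by ELISA in BE3C cultures after 24 h of dosing.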 The settings on record: primary human bronchial epithelial cells; actives raise or lower the signal. The method in brief: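 MIG level was determined by ELISA after 24 h chemical treatment of primary human bronchial epithelial cells. Values were fitted bidirectionally with DMSO as the negative control and activity baseline.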

Read-out in experiment [6]: Transforming growth factor beta 1 (TGFb1), TGFB1 (gene 7040)
In words: BSK_BE3C_TGFb1: BioMAP Diversity Plus: BE3C Assay for Transforming growth factor beta 1 (TGFb1) Biomarker Activity (AID 2283036;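 on outcome: TGF-b1 protein level measured by ELISA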). The settings on record: primary human bronchial epithelial cells; actives raise or lower the signal. The method in brief: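 Primary human lung bronchial epithelial cells; compound exposure 24 h; TGF-b1 by ELISA; bidirectional fit, DMSO baseline. Parallel SRB total-protein staining for cytotoxicity.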

Read-out in experiment [7]: Plasminogen activator inhibitor-1 (PAI1), SERPINE1 (gene 5054)
The experiment in a line: BSK_BE3C_PAI1: BioMAP Diversity Plus: BE3C Assay for Plasminogen activator inhibitor-1 (PAI1) Biomarker Activity (AID 2283037). The settings on record: primary human bronchial epithelial cells; actives raise or lower the signal. The method in brief: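 Primary human lung bronchial epithelial cells; chemical dosing; 24 h; PAI-1 measured by ELISA; bidirectional fit referenced to DMSO as negative control.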

Read-out in experiment [8]: urokinase plasminogen activator (uPA), PLAU (gene 5328)
The experiment in a line: BSK_BE3C_uPA: BioMAP Diversity Plus: BE3C Assay for urokinase plasminogen activator (uPA) Biomarker Activity (AID 2283038).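 On outcome: uPA protein level quantified by ELISA in cell cultures; uPA read one day after compound addition.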 The conditions noted are these: primary human bronchial epithelial cells; actives raise or lower the signal. In outline:
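Primary human bronchial epithelial cells, uPA measured by ELISA 24 h after dosing. Bidirectional change relative to DMSO; cytotoxicity checked in parallel cultures by sulforhodamine B total-protein staining.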

Read-out in experiment [9]: Urokinase-type plasminogen activator receptor (uPAR), PLAUR (gene 5329)
In words: BSK_BE3C_uPAR: BioMAP Diversity Plus: BE3C Assay for Urokinase-type plasminogen activator receptor (uPAR) Biomarker Activity (AID 2283039).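 On outcome: uPAR protein level measured by ELISA on the cells; cells exposed to compound for one day before measurement.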 The conditions noted are these: primary human bronchial epithelial cells; actives raise or lower the signal. The method in brief: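 Human bronchial epithelial primary cells; chemical exposure 24 h; uPAR by ELISA; bidirectional fit vs DMSO control.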

Read-out in experiment [10]: Interleukin-6 (IL6), IL6 (gene 3569)
The experiment in a line: BSK_CASM3C_IL6: BioMAP Diversity Plus: CASM3C Assay for Interleukin-6 (IL6) Biomarker Activity for (AID 2283040). The conditions noted are these: primary human coronary artery smooth muscle cells; actives raise or lower the signal.

Read-out in experiment [11]: Tissue plasminogen activator (tPA), PLAT (gene 5327)
In words: BSK_BE3C_tPA: BioMAP Diversity Plus: BE3C Assay for Tissue plasminogen activator (tPA) Biomarker Activity (AID 2283041).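 On outcome: tPA level quantified by ELISA one day after compound addition.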 The settings on record: primary human bronchial epithelial cells; actives raise or lower the signal. The method in brief:
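Primary human lung bronchial epithelial cultures receive test chemical; after 24 h, tPA is quantified by ELISA, and gain or loss of signal is fitted bidirectionally relative to DMSO baseline.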

Read-out in experiment [12]: Interleukin-8 (IL8), CXCL8 (gene 3576)
In words: BSK_CASM3C_IL8: BioMAP Diversity Plus: CASM3C Assay for Interleukin-8 (IL8) Biomarker Activity (AID 2283042).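 Further: IL-8 protein level quantified by ELISA.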 The settings on record: primary human coronary artery smooth muscle cells; actives raise or lower the signal.

Read-out in experiment [13]: Human Leukocyte Antigen - DR isotype (HLADR), HLA-DRA (gene 3122)
The experiment in a line: BSK_CASM3C_HLADR: BioMAP Diversity Plus: CASM3C Assay for Human Leukocyte Antigen - DR isotype (HLADR) Biomarker Activity (AID 2283043).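 Further: cell-surface HLA-DR protein level quantified by ELISA.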 The settings on record: primary human coronary artery smooth muscle cells; actives raise or lower the signal.

Read-out in experiment [14]: Macrophage colony-stimulating factor (MCSF), CSF1 (gene 1435)
The experiment in a line: BSK_CASM3C_MCSF: BioMAP Diversity Plus: CASM3C Assay for Macrophage colony-stimulating factor (MCSF) Biomarker Activity (AID 2283044).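 Further: M-CSF protein amount quantified by ELISA after 24 h exposure.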 The settings on record: primary human coronary artery smooth muscle cells; actives raise or lower the signal.

Read-out in experiment [15]: Low-density lipoprotein receptor (LDLR), LDLR (gene 3949)
The experiment in a line: BSK_CASM3C_LDLR: BioMAP Diversity Plus: CASM3C Assay for Low-density lipoprotein receptor (LDLR) Biomarker Activity (AID 2283045).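 Further: LDLR protein level on the cell surface quantified by ELISA.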 The conditions noted are these: primary human coronary artery smooth muscle cells; actives raise or lower the signal.

Read-out in experiment [16]: Monocyte Chemoattractant Protein-1 (MCP1), CCL2 (gene 6347)
The experiment in a line: BSK_CASM3C_MCP1: BioMAP Diversity Plus: CASM3C Assay for Monocyte Chemoattractant Protein-1 (MCP1) Biomarker Activity (AID 2283046).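 Further: MCP-1 level quantified by ELISA 24 h after dosing.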 The conditions noted are these: primary human coronary artery smooth muscle cells; actives raise or lower the signal.

Experiment [17] is described as follows: BSK_CASM3C_Proliferation: Cell Proliferation Assessment in the BioMAP Diversity Plus: CASM3C Assay (AID 2283047).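 Further: sulforhodamine B total protein stain as relative cell number at 560 nm; sub-confluent cells exposed 48 h before staining; fitted both ways against DMSO so gain or loss of cell number.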 The conditions noted are these: primary human coronary artery smooth muscle cells.
Read-out in experiment [18]: Monokine induced gamma interferon (MIG), CXCL9 (gene 4283)
The experiment in a line: BSK_CASM3C_MIG: BioMAP Diversity Plus: CASM3C Assay for Monokine induced gamma interferon (MIG) Biomarker Activity (AID 2283048).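 Further: MIG protein level measured by ELISA.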 The conditions noted are these: primary human coronary artery smooth muscle cells; actives raise or lower the signal.

Read-out in experiment [19]: serum amyloid A (SAA), SAA1 (gene 6288)
The experiment in a line: BSK_CASM3C_SAA: BioMAP Diversity Plus: CASM3C Assay for serum amyloid A (SAA) Biomarker Activity (AID 2283049).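 Further: SAA protein level quantified by ELISA.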 The settings on record: primary human coronary artery smooth muscle cells; actives raise or lower the signal.

Experiment [20] can be described thus: BSK_CASM3C_SRB: Viability Assessment in the BioMAP Diversity Plus: CASM3C Assay (AID 2283050).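 Further: total protein by SRB staining as cytotoxicity measure in parallel cultures.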 The settings on record: primary human coronary artery smooth muscle cells.

The structures appear in SMILES notation. “And” between values parts separate entries of the source, which are not always exact repeats. Equal entries are not always repeated. A structure can be active in one record and inactive in another. The source made the active and inactive calls. How the source made its calls: active means hit-call score of the fitted dose curve at least 0.9, where 1 is the maximum; inactive means score below 0.9.

As for `COC(=O)c1ccccc1CS(=O)(=O)NC(=O)Nc1nc(OC)cc(OC)n1`, the outcome in [1], in experiment [2], in [3], in [4], in experiment [5] and in [6] was inactive. In addition, the outcome in experiment [7], in [8], in [9], in experiment [10], in experiment [11] and in [12] was inactive. For the same compound, the outcome in experiment [13], in [14], in [15], in experiment [16], in experiment [17] and in experiment [18] was inactive. The result in [19] and in experiment [20] was inactive.
In the case of `CCOC1Oc2ccc(OS(C)(=O)=O)cc2C1(C)C` (stereo not given), the result in [1], in experiment [3], in experiment [4], in experiment [5], in experiment [6] and in [7] was inactive. In addition, the outcome in [9], in experiment [10], in experiment [11], in [12], in experiment [13] and in experiment [14] was inactive. Further, the result in [15], in [16], in experiment [17], in [18], in experiment [19] and in experiment [20] was inactive. Moreover, the results for the AC50 in experiment [2] and in experiment [8] were 24 µM (active) and 26.5 µM (active), respectively.
As for `CCC(C)(C)C(=O)OC1=C(c2ccc(Cl)cc2Cl)C(=O)OC12CCCCC2`, the outcome in experiment [1], in [10], in experiment [12], in experiment [13], in experiment [15] and in [16] was inactive. Further, the result in experiment [18] and in experiment [19] was inactive. Further, the AC50 (commonly the concentration at which the activity in the assay is half-maximal) was 23.5 µM (active) in [2]; 36.6 µM (active) in experiment [3]; 31.3 µM (active) in experiment [4]; 34.2 µM (active) in [5]; 35.7 µM (active) in experiment [6]; 20 µM (active) in [7]. For the same compound, the concentration at half-maximal activity (AC50) in experiment [8] is 31.1 µM (active); in [9], 36.4 µM (active); in experiment [11] it was 20 µM (active); in experiment [14] it was 13.7 µM (active); in experiment [17], 25.7 µM (active); in experiment [20], 28.7 µM (active).
`COc1nn(CSP(=S)(OC)OC)c(=O)s1`: the outcome in experiment [1], in [2], in experiment [3], in experiment [4], in experiment [5] and in experiment [6] was inactive. Moreover, the result in [7], in [8], in [9], in [10], in [11] and in experiment [12] was inactive. Further, the outcome in [13], in [14], in [15], in [16], in [17] and in experiment [18] was inactive. Moreover, the result in experiment [19] and in [20] was inactive.
Turning to `Oc1cc(Cl)ccc1Oc1ccc(Cl)cc1Cl`, the half-maximal activity concentration (AC50) was 6.66 µM (active) and 9.59 µM (active) in experiment [1]; 30.3 µM (active) [middle of 4 runs] in [2]; 23.8 µM (active) [middle of 4 runs] in experiment [3]; 29.3 µM (active) [middle of 4 runs] in experiment [4]; 36 µM (active) [middle of 4 runs] in [5]; 27.5 µM (active) [middle of 4 runs] in [6]. In addition, the AC50 in experiment [7] is 30.1 µM (active) [middle of 4 runs]; in experiment [8], 31.2 µM (active) [middle of 4 runs]; in experiment [9], 30.5 µM (active) [middle of 4 runs]; in experiment [11], 20.4 µM (active) [middle of 4 runs]; in experiment [12], 37.7 µM (active) [middle of 4 runs]; in [13] it was 29.4 µM (active) [middle of 4 runs]. The AC50 in [14] was 34 µM (active) [middle of 4 runs]; in [15], 30 µM (active) [middle of 4 runs]; in [16], 33.6 µM (active) and 37.7 µM (active) and 31.4 µM (active); in [17], 17.6 µM (active) [middle of 4 runs]; in [18] it was 37.8 µM (active) [middle of 4 runs]; in experiment [19] it was 32 µM (active) [middle of 4 runs]. In [20], the AC50 was 33.1 µM (active) [middle of 4 runs]. Further, the outcome in experiment [1] was inactive.
